# Experimental data from PubChem BioAssay (NCATS).
# Unmarked numbers belong to inactive results. Results filed as inconclusive are left out. Activity calls are given as the source filed them. Calls come from the whole dose curve; as a rule, active = well fitted inhibition curve with a large enough effect; inconclusive = small, poorly fitted or top-dose-only effect; inactive = flat fitted curve, though single readings scatter.
# Target: Phospholipid hydroperoxide glutathione peroxidase GPX4 (Homo sapiens) (UniProt P36969)
# Assay: Primary qHTS Assay for Inhibitors of Recombinant Selenoprotein Glutathione Peroxidase 4 (GPX4) (AID 1845192); note: nearly all actives have a fitted effect of over 65% in size; for activity change, negative = inhibition: % is set by controls: 0 for no effect and ±100 for the full control effect
# Settings: recombinant GPX4, GR-coupled NADPH fluorescence, 15 min; series mostly up to 50 µM; activity change, negative = inhibition: at the top concentration
# Summary of the method: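 GR-coupled readout: 100 nM GR, 1 mM GSH, 0.5 mM NADPH; NADPH fluorescence (ex 340/em 450 nm) read at t=0 and after 15 min RT. GPX4 200 nM, preincubated 30 min with compound; substrate 0.5 mM CHP.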
# Sequence of Phospholipid hydroperoxide glutathione peroxidase GPX4 (Homo sapiens) (P36969 whole entry, looked up): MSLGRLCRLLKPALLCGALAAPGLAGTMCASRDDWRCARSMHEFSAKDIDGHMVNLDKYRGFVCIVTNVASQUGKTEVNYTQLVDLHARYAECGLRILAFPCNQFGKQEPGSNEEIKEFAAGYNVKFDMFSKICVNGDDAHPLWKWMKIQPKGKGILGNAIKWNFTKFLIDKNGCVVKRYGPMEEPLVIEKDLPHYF
Compound,"activity change, negative = inhibition",outcome,Potency
Cc1cc(OCc2nc(-c3ccccc3Cl)cs2)ccc1OCC(=O)O,14.8%,,
CC1OC(OC2C(O)C(OC3CCC4(C)C(CCC5(C)C4CC=C4C6CC(C)(COC7OC(CO)C(O)C(O)C7O)CC(O)C6(C)CCC45C)C3(C)C)OC(C(=O)O)C2O)C(O)C(O)C1OC1OCC(O)C(O)C1O (stereo not given),-7.84% [at 15.3 µM],,
CC(=O)OC1C(OC(=O)c2ccccc2)C2C(C)(C)CC(=O)CC2(C)C23CCC(C)(C2)C(O)CC13 (stereo not given),-8.3% [at 27.8 µM],,
COCCOc1cnc2ccn([C@H](C)c3nnc4c(F)cc(-c5cnn(C)c5)cn34)c(=O)c2c1,-9.11%,,
CC12CCC(=O)C=C1C(O)CC1C2C(O)CC2(C)C1CC[C@]2(O)C(=O)CO (stereo not given in full),,inactive [at 15.3 µM],
O=C(N/N=C/c1ccc(O)c(O)c1)c1cc2ccccc2cc1O,2.05% [at 15.3 µM],,
C=CC1C(OC2OC(CO)C(O)C(O)C2O)OC=C(C(=O)OC)C1CC1CC(=O)CC(CCc2ccc(O)cc2)O1 (stereo not given),-13.4% [at 15.3 µM],,
CC(C)C(CO)Nc1nc(Nc2ccc(C(=O)O)c(Cl)c2)c2ncn(C(C)C)c2n1 (stereo not given),-8.02%,,
CC[C@]1(O)CC2CN(CCc3c([nH]c4ccccc34)[C@@](C(=O)OC)(c3cc4c(cc3OC)N(C)[C@H]3[C@@](O)(C(=O)OC)[C@H](OC(C)=O)[C@]5(CC)C=CCN6CC[C@]43[C@@H]65)C2)C1 (stereo not given in full),,,inactive
C[C@H](NC(=O)CCc1nc2ccccc2c(=O)[nH]1)c1ccccc1,-9.01%,,
CC(C)=CC/C=C(\C)[C@H]1CC[C@]2(C)[C@@H]1[C@H](O)C[C@@H]1[C@@]3(C)CC[C@H](O)C(C)(C)[C@@H]3[C@@H](O[C@@H]3O[C@H](CO)[C@@H](O)[C@H](O)[C@H]3O)C[C@]12C,-20.2%,,
CC1CCC2C(C)(C)[C@@H](O)CC[C@]2(C)C12Cc1c(O)cc3c(c1O2)CN(C(CCC(=O)O)C(=O)O)C3=O (stereo not given in full),-4.21% [at 27.8 µM],,
COC(=O)C[C@H]1[C@]2(C)C3=C(C)[C@H](c4ccoc4)C[C@H]3O[C@@H]2[C@H](OC(C)=O)C2[C@](C)(C(=O)OC)C=CC(=O)[C@@]21C (stereo not given in full),-10.7% [at 27.8 µM],,
CC1=CC(=O)[C@H]2C(C)(C)CCC[C@]2(C)[C@@]1(O)CO,,inactive,
CC(C)C(NC(=O)c1ccc2ccccc2n1)C(=O)NC(CC(=O)O)C(=O)COc1c(F)cccc1F (stereo not given),-4.32%,,
O=C(O)c1cc(I)ccc1NC(=O)[C@H](Cc1ccccc1)NCc1ccccc1,-0.313%,,
OC[C@H]1O[C@@H](OC[C@H]2O[C@@H](OC/C=C/c3ccccc3)[C@H](O)[C@@H](O)[C@@H]2O)[C@@H](O)[C@@H]1O,4.55% [at 27.8 µM],,

# Target: Luciferin 4-monooxygenase (Photinus pyralis) (UniProt P08659)
# Assay: Primary firefly luciferase (FLuc) qHTS assay for identification of artifact compounds. (AID 1845220); note: nearly all actives have a fitted effect of over 60% in size; note: potency is the fitted concentration of half-maximal effect;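 for activity change, negative = inhibition: plate controls were DMSO vehicle for no effect and no enzyme for full effect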
# Settings: purified firefly luciferase, luminescence, 5 min; series mostly up to 54.1 µM; activity change, negative = inhibition: at the top concentration
# Summary of the method: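 qHTS, 15 min compound preincubation with substrate (10 uM luciferin, 10 uM ATP) at RT, then 10 nM FLuc; 5 min; luminescence; % inhibition vs no-enzyme/DMSO controls, 4-parameter Hill fit.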
Compound,"activity change, negative = inhibition",outcome,Potency
CCCNc1ccc2ncc(-c3ccc4[nH]ncc4c3)n2n1,-3.81%,,
Cc1cc(C)c(Nc2ccnc(Nc3ccc(C#N)cc3)n2)c(C)c1,-9.06%,,
CC(C)=CCC/C(C)=C/CO[C@@H]1O[C@H](CO)[C@@H](OC(=O)/C=C/c2ccc(O)cc2)[C@H](O[C@@H]2O[C@@H](C)[C@H](O)[C@@H](O)[C@H]2O)[C@H]1O,-3.24% [at 25.7 µM],,
CC1(C)CC2C(C1)C(C)(O)C13CC1(COC3=O)C2O (stereo not given),-10.4%,,
CC1=C(C)C(=O)OC(C(C)C2CCC3C4CC=C5CC(OC6OC(COC7OC(CO)C(O)C(O)C7O)C(O)C(O)C6O)CC(O)C5(C)C4CCC23C)C1 (stereo not given),,inactive [at 25.7 µM],
O=C(c1cccc(Cl)c1F)N1CCN(Cc2cccc(Nc3nccs3)n2)CC1,,inactive,
CC(=O)NCC(=O)N1C2CCC1c1cc(Nc3ncc(C(F)(F)F)c(NC4CCC4)n3)ccc12 (stereo not given),1.06%,,
Cc1nc(Nc2n[nH]c3c2CN(C(=O)NC(CN(C)C)c2ccccc2)C3(C)C)c2sccc2n1 (stereo not given),4.99%,,
COc1ccc([C@@H]2OC[C@H]3[C@@H]2CO[C@@H]3c2ccc(OC3OC(CO)C(O)C(O)C3O)c(OC)c2)cc1OC (stereo not given in full),-0.859% [at 25.7 µM],,
CC1CC[C@]2(C(=O)O)CC[C@]3(C(=O)O)C(=CCC4[C@@]5(C)CC[C@H](OC6OC(C)C(O)C(OC7OC(CO)C(O)C(O)C7O)C6O)C(C)(C)C5CC[C@]43C)C2C1C (stereo not given in full),,inactive [at 25.7 µM],
CC(=O)OC[C@]12[C@H](OC(C)=O)C(=O)[C@@H]3[C@@H](OC(C)=O)[C@@]14O[C@@]3(C)COC(=O)c1cccnc1[C@@H](C)[C@H](C)C(=O)O[C@@H]([C@H](O)[C@@H]2OC(C)=O)[C@]4(C)O,-0.289% [at 25.7 µM],,
CC(C)=CCC[C@](C)(O)[C@H]1CC[C@]2(C)[C@@H]1[C@H](O)CC1[C@@]3(C)CC[C@H](O)C(C)(C)[C@@H]3[C@@H](O[C@@H]3O[C@H](CO)[C@@H](O)[C@H](O)[C@H]3O[C@@H]3O[C@H](CO)[C@@H](O)[C@H](O)[C@H]3O)C[C@]12C (stereo not given in full),,inactive [at 25.7 µM],
CCOc1cc(C(=O)N2CCC(N3CCN(C)CC3)CC2)ccc1Nc1ncc2c(n1)N(C1CCCC1)c1ccccc1C(=O)N2C,1.23%,,
CC1(C)CCC2(C(=O)OC3OCC(O)C(O)C3O)CCC3(C)C(=CCC4C5(C)CC(O)C(OC6OC(COC7OCC(O)C(O)C7O)C(O)C(O)C6O)C(C)(C)C5CCC43C)C2C1 (stereo not given),,inactive [at 11.6 µM],
CC1=CC2C(CC1OC1OC(CO)C(O)C(O)C1O)C(C)CC(=O)C2C(C)C (stereo not given),-3.86%,,
C[C@@H]1O[C@@H](O[C@H]2[C@H](O)[C@@H](O[C@@H]3O[C@H](CO)[C@@H](O)[C@H](O[C@@H]4O[C@H](CO)[C@@H](O)[C@H](O)[C@H]4O)[C@H]3O)[C@H](O[C@H]3CC[C@@]4(C)C(=CC[C@@H]5C4CC[C@@]4(C)C5C[C@@H]5OC6(CC[C@@](C)(CO[C@@H]7O[C@H](CO)[C@@H](O)[C@H](O)[C@H]7O)O6)[C@@H](C)[C@@H]54)C3)O[C@@H]2CO)[C@H](O)[C@H](O)[C@H]1OC1OC(CO)C(O)C(O)C1O (stereo not given in full),2.07% [at 11.6 µM],,
O=C(c1cc2c(cc1F)OC(c1ccc(F)cc1)(c1ccc(Cl)cc1Cl)O2)N1CCOCC1 (stereo not given),0.117%,,
CN(C)c1ccc2c(c1)OC(N)=C(C#N)C2c1cccc(C(F)(F)F)c1 (stereo not given),0.944%,,
CC(C)=CCC[C@](C)(O[C@@H]1O[C@H](CO[C@@H]2O[C@H](CO)[C@@H](O)[C@H](O)[C@H]2O)[C@@H](O)[C@H](O)[C@H]1O)C1CC[C@]2(C)[C@@H]1[C@H](O)CC1[C@@]3(C)CC[C@H](O[C@@H]4O[C@H](CO)[C@@H](O)[C@H](O)[C@H]4O[C@@H]4O[C@H](CO)[C@@H](O)[C@H](O)[C@H]4O)C(C)(C)[C@@H]3CC[C@]12C (stereo not given in full),-9.29% [at 11.6 µM],,

Compound,"activity change, negative = inhibition",outcome,Potency
Cc1cc(OCc2nc(-c3ccccc3Cl)cs2)ccc1OCC(=O)O,,,9.53 µM (active)
CC1OC(OC2C(O)C(OC3CCC4(C)C(CCC5(C)C4CC=C4C6CC(C)(COC7OC(CO)C(O)C(O)C7O)CC(O)C6(C)CCC45C)C3(C)C)OC(C(=O)O)C2O)C(O)C(O)C1OC1OCC(O)C(O)C1O (stereo not given),0.0325% [at 11.6 µM],,
CC(=O)OC1C(OC(=O)c2ccccc2)C2C(C)(C)CC(=O)CC2(C)C23CCC(C)(C2)C(O)CC13 (stereo not given),-10.7% [at 25.7 µM],,
COCCOc1cnc2ccn([C@H](C)c3nnc4c(F)cc(-c5cnn(C)c5)cn34)c(=O)c2c1,-8.48%,,
CC12CCC(=O)C=C1C(O)CC1C2C(O)CC2(C)C1CC[C@]2(O)C(=O)CO (stereo not given in full),2.02% [at 11.6 µM],,
O=C(N/N=C/c1ccc(O)c(O)c1)c1cc2ccccc2cc1O,-10.1% [at 25.7 µM],,
C=CC1C(OC2OC(CO)C(O)C(O)C2O)OC=C(C(=O)OC)C1CC1CC(=O)CC(CCc2ccc(O)cc2)O1 (stereo not given),-8.88% [at 25.7 µM],,
CC(C)C(CO)Nc1nc(Nc2ccc(C(=O)O)c(Cl)c2)c2ncn(C(C)C)c2n1 (stereo not given),-28.8%,,
CC[C@]1(O)CC2CN(CCc3c([nH]c4ccccc34)[C@@](C(=O)OC)(c3cc4c(cc3OC)N(C)[C@H]3[C@@](O)(C(=O)OC)[C@H](OC(C)=O)[C@]5(CC)C=CCN6CC[C@]43[C@@H]65)C2)C1 (stereo not given in full),,inactive,
C[C@H](NC(=O)CCc1nc2ccccc2c(=O)[nH]1)c1ccccc1,-3.52%,,
COc1cc2nc(N3CCCC3)nc(NCCCCCN3CCCC3)c2cc1OC,-9.48%,,
CC(C)=CC/C=C(\C)[C@H]1CC[C@]2(C)[C@@H]1[C@H](O)C[C@@H]1[C@@]3(C)CC[C@H](O)C(C)(C)[C@@H]3[C@@H](O[C@@H]3O[C@H](CO)[C@@H](O)[C@H](O)[C@H]3O)C[C@]12C,-14.1%,,
CC1CCC2C(C)(C)[C@@H](O)CC[C@]2(C)C12Cc1c(O)cc3c(c1O2)CN(C(CCC(=O)O)C(=O)O)C3=O (stereo not given in full),2.14% [at 25.7 µM],,
COC(=O)C[C@H]1[C@]2(C)C3=C(C)[C@H](c4ccoc4)C[C@H]3O[C@@H]2[C@H](OC(C)=O)C2[C@](C)(C(=O)OC)C=CC(=O)[C@@]21C (stereo not given in full),,inactive [at 25.7 µM],
COc1cc2nc(N3CCC(N4CCCCC4)CC3)nc(NC3CCCCCC3)c2cc1OC,2%,,
CC1=CC(=O)[C@H]2C(C)(C)CCC[C@]2(C)[C@@]1(O)CO,,inactive,
CC(C)C(NC(=O)c1ccc2ccccc2n1)C(=O)NC(CC(=O)O)C(=O)COc1c(F)cccc1F (stereo not given),-20.9%,,
O=C(O)c1cc(I)ccc1NC(=O)[C@H](Cc1ccccc1)NCc1ccccc1,,inactive,
OC[C@H]1O[C@@H](OC[C@H]2O[C@@H](OC/C=C/c3ccccc3)[C@H](O)[C@@H](O)[C@@H]2O)[C@@H](O)[C@@H]1O,,inactive [at 25.7 µM],
